Drawing on PubChem BioAssay, this text covers z-score and composite z-score for 9 compounds.

Calls of active or inactive are those of the source.

Assay [1] can be described thus: E. coli DRC41 culture turbidity changes, primary screen, E. coli filamentation inducer project, strain DRC41, OD650, 48 h (AID 1152).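 Note: E. coli MC1000 strain DRC41 lacking acrAB efflux pump and sulA.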 Particulars: E. coli DRC41 (acrAB sulA), higher = more signal, called active from +8 up or from −8 down.
Assay [2] is described as follows: small-molecule binders of probe aLefty1, primary screen, biochemical, small-molecule microarray, 635/667 nm fluorescence (AID 1153).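 Note: score merges spot fluorescence with signal-to-noise ratio from the scanned slide images.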 Particulars: higher = more signal.
The nature of assay [3]: PSAC antagonists in infected red cells, primary screen, cell-based, P. falciparum Indochina, OD700, 1 h (AID 1154). Particulars: P. falciparum Indochina infected RBC osmotic lysis, higher = more signal, called active from +8 up or from −8 down.
Assay [4] in a line: PSAC antagonists in infected red cells, primary screen, cell-based, P. falciparum Indochina, OD700, 2 h (AID 1155).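 Note: lysis reports solute entry through the parasite surface anion channel PSAC; channel blockers reduce lysis of infected cells.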 Particulars: P. falciparum Indochina infected erythrocytes, osmotic lysis OD700; higher = more signal, called active from +8 up or from −8 down.
The nature of assay [5]: osmotic lysis modulators in infected erythrocytes, primary screen, PSAC antagonist project, cell-based, P. falciparum Indochina, OD700, 3 h (AID 1156). Particulars: higher = more signal, called active from +8 up or from −8 down.
Assay [6] in a line: PSAC antagonists in infected red cells, primary screen, cell-based, P. falciparum Indochina, OD700, 18 h (AID 1157). Particulars: P. falciparum Indochina infected erythrocytes, osmotic lysis OD700, 18 h; higher = more signal, called active from +8 up or from −8 down.
Assay [7] can be described thus: modulators of S6 phosphorylation in cells, primary screen, cell-based, A549, cytoblot, luminescence, serum-stimulated (AID 1158).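 Note: serum-stimulated A549 lung adenocarcinoma cells; signal is phosphorylated S6 detected by cytoblot immunostaining with HRP secondary.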 Particulars: A549 phospho-S6 cytoblot, 5 h, higher = more signal.
Assay [8] addresses NADPH oxidase 2 (Homo sapiens) (UniProt P04839). Put plainly: NOX2-dependent H2O2 signal modulators, primary screen, NOX inhibitor project, cell-based, HEK293-NOX2, PMA-stimulated, Amplex Red fluorescence (AID 1159). Note: test concentration not given here. Particulars: 45 min, higher = more signal, called active from +8 up or from −8 down.
Assay [9] has as its target NADPH oxidase 4 (Homo sapiens) (UniProt Q9NPH5). The experiment in a line: NOX4-dependent H2O2 signal modulators, primary screen, NOX inhibitor project, cell-based, HEK293-NOX4, tetracycline-induced, Amplex Red fluorescence (AID 1160). Particulars: 45 min, higher = more signal, called active from +8 up or from −8 down.
Assay [10] deals with NADPH oxidase 5 (Homo sapiens) (UniProt Q96PH1). The experiment in a line: NOX5-dependent H2O2 signal modulators, primary screen, NOX inhibitor project, cell-based, HEK293-NOX5, Amplex Red fluorescence (AID 1161). Particulars: HEK293-NOX5, ionomycin, 45 min, higher = more signal.
NADPH oxidase 5 (Homo sapiens), sequence (Q96PH1 whole entry, looked up): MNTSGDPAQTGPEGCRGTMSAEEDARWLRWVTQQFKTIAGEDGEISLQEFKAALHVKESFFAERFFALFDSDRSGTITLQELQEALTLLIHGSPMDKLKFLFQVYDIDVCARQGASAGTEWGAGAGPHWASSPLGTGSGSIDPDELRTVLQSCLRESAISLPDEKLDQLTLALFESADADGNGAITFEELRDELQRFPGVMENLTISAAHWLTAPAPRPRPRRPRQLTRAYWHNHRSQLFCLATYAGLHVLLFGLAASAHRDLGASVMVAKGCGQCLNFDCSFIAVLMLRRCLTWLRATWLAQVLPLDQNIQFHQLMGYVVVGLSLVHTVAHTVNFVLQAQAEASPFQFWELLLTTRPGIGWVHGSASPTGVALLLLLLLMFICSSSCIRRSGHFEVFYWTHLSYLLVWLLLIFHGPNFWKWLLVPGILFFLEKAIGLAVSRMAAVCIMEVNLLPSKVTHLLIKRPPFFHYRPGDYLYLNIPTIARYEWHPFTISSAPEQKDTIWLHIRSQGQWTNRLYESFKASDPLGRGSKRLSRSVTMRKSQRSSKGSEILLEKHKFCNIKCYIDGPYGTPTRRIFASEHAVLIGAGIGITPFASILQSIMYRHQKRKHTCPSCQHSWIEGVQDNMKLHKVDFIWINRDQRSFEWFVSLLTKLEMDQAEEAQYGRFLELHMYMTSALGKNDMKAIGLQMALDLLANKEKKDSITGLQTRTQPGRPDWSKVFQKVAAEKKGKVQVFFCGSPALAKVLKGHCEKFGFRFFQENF
Assay [11] in a line: A549 cell viability effects, profiling panel, calcein-AM fluorescence, 48 h, basal (AID 1162). Note: test concentration not given here. Particulars: higher = more signal.
The nature of assay [12]: adipocyte viability effects, profiling panel, cell-based, 3T3-L1 adipocytes, calcein-AM fluorescence, 48 h, basal (AID 1163). Note: test concentration not given here. Particulars: 3T3-L1 adipocytes viability, higher = more signal.
A short description of assay [13]: HepG2 cell viability effects, profiling panel, calcein-AM fluorescence, 48 h, basal (AID 1164). Note: test concentration not given here. Particulars: higher = more signal.
The nature of assay [14]: MM1S cell viability effects, profiling panel, calcein-AM fluorescence, 48 h, basal (AID 1165).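 Note: viability of MM1S multiple myeloma cells under basal unstimulated conditions; test concentration not given here.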 Particulars: higher = more signal.
Assay [15] can be described thus: basal RPMI8226 viability, no added stimulus, profiling panel, cell-based, calcein-AM fluorescence, 48 h, PK04 Diversity Set (AID 1166).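 Note: cells grown under basal conditions without added stimulus; test concentration not given here.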 Particulars: RPMI8226 myeloma viability, higher = more signal.
A short description of assay [16]: basal HepG2 mitochondrial membrane potential changes, profiling panel, cell-based, JC-1 fluorescence, 24 h, 100 nL compound (AID 1167). Note: test concentration not given here. Particulars: higher = more signal.
The nature of assay [17]: basal 3T3-L1 adipocyte mitochondrial potential changes, profiling panel, cell-based, JC-1 fluorescence, 3T3-L1 adipocytes, 24 h, 100 nL compound (AID 1168). Note: test concentration not given here. Particulars: JC-1 mitochondrial fluorescence, higher = more signal, called active from +8 up or from −8 down.
Assay [18] can be described thus: basal RPMI8226 mitochondrial membrane potential changes, profiling panel, cell-based, JC-1 fluorescence, 24 h, 100 nL compound (AID 1169). Note: test concentration not given here. Particulars: RPMI8226 myeloma, JC-1 mitochondrial potential fluorescence, higher = more signal.
Assay [19] can be described thus: basal MM1S mitochondrial membrane potential changes, profiling panel, cell-based, JC-1 fluorescence, 24 h, 100 nL compound (AID 1170). Note: test concentration not given here. Particulars: higher = more signal.
Assay [20] is described as follows: A549 lung cancer cell viability effects, profiling panel, resazurin fluorescence, 24 h, PK04 Diversity Set (AID 1171). Note: test concentration not given here. Particulars: higher = more signal, called active from +8 up or from −8 down.

NADPH oxidase 4 (Homo sapiens), sequence (Q9NPH5 whole entry, looked up): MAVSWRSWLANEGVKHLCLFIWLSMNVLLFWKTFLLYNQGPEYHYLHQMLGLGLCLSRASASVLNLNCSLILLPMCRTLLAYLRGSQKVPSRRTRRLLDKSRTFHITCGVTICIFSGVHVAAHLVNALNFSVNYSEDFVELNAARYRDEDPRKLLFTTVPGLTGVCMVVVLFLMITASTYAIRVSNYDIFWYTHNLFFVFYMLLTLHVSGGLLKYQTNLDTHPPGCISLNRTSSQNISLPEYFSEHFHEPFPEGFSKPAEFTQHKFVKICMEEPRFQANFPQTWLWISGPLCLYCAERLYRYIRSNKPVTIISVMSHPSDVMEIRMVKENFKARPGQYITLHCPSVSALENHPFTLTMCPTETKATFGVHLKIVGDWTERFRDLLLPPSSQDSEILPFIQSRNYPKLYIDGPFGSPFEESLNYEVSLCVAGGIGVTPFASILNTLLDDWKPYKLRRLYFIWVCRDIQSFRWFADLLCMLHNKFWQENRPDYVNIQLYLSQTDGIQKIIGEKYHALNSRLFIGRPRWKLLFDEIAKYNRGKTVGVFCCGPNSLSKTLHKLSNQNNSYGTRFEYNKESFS
NADPH oxidase 2 (Homo sapiens), sequence (P04839 whole entry, looked up): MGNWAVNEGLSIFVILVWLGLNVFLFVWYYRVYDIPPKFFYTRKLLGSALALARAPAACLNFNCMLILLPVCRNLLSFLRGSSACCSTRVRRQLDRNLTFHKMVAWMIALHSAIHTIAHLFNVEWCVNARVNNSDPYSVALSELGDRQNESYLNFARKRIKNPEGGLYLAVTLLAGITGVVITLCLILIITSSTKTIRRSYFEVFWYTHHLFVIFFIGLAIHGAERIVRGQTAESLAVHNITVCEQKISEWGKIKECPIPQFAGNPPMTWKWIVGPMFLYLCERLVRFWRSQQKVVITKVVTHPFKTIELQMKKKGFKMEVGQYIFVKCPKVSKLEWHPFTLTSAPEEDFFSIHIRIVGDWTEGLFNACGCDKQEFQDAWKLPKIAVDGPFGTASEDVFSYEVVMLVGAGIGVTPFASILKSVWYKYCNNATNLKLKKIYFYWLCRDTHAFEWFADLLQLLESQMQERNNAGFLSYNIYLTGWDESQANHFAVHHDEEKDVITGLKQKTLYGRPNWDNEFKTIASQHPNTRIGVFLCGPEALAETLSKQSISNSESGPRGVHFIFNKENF

`O=c1cccc(-c2ccc3ccccc3c2)o1`: the z-score in [1] is 0.62 (inactive); in assay [3], 25.4 (active); in [4], 10 (active); in assay [5], -1.71 (inactive); in assay [6] it was 1.1 (inactive); in assay [7] it was -0.38. In addition, the z-score was -0.415 (inactive) in [8]; -4.41 (inactive) in assay [9]; -1.19 in assay [10]; -0.996 in [11]; -0.696 in assay [12]; -0.644 in [13]. For the same compound, the z-score in [14] is -0.332; in assay [15] it was -0.406; in assay [16], -1.31; in assay [17] it was 0.529 (inactive); in [18], 0.463; in assay [19] it was -0.288. In assay [20], the z-score was -0.223 (inactive). This compound had a composite z-score in [2] of -0.0035.
On to `O=C1C[C@@](C(=O)O)(c2ccc([N+](=O)[O-])cc2)[C@@H](c2ccc(CO)cc2I)N1C1CCCCC1`, for which the z-score in assay [1] was 1.52 (inactive); in assay [3], 17.5 (active); in assay [4] it was 2.77 (inactive); in assay [5] it was 3.02 (inactive); in [6], 0.202 (inactive); in assay [7], 1.84. Moreover, the z-score in assay [8] was 1.46 (inactive); in [9], -2.82 (inactive); in [10], -1.78; in assay [11] it was 1.05; in assay [12] it was 1.32; in assay [13], 0.279. Moreover, the z-score was -3.6 in assay [14]; -3.61 in assay [15]; 0.053 in [16]; -0.962 (inactive) in assay [17]; -0.826 in assay [18]; -1.86 in assay [19]. Further, in assay [20], the z-score was 0.597 (inactive). In assay [2], this compound returned a composite z-score of 0.208.
In the case of `COCCOC(=O)N1C(=O)[C@@]2(c3cc(C#CC4(O)CCCCCC4)ccc31)[C@H](c1ccc(O)cc1)N1[C@H](c3ccccc3)[C@H](c3ccccc3)OC(=O)[C@H]1[C@@H]2C(=O)N1CCc2cc(OC)c(OC)cc2C1`, the z-score in assay [1] is 1.23 (inactive); in assay [3], -0.0535 (inactive); in assay [4], 0.49 (inactive); in assay [5], 0.44 (inactive); in [6], 0.286 (inactive); in [7], 0.0108. Besides, the z-score is -0.0758 (inactive) in assay [8]; 0.139 (inactive) in [9]; 0.979 in assay [10]; -0.742 in assay [11]; 0.0633 in assay [12]; -0.592 in assay [13]. The z-score in assay [14] is -0.435; in assay [15], -0.165; in [16], -0.206; in [17], -0.947 (inactive); in assay [18], 0.83; in assay [19] it was -0.494. Besides, the z-score in assay [20] is 1.65 (inactive). This compound also came in with a composite z-score in assay [2] of -0.0099.
As to `COc1ccc([Si](C)(C)[C@@H]2[C@@H](CCO)O[C@]3(C(=O)N(Cc4ccccc4)c4ccc(N(C=O)c5ccccc5)cc43)[C@H]2C)cc1`, the z-score in assay [1] is 0.601 (inactive); in assay [3], 2.8 (inactive); in assay [4], 2.37 (inactive); in assay [5] it was 1.09 (inactive); in [6] it was 1.87 (inactive); in assay [7], 0.418. The z-score in [8] is 0.337 (inactive); in [9], 1.06 (inactive); in [10], 2.49; in assay [11], -0.77; in [12], -0.895; in [13] it was -1.13. In addition, the z-score in assay [14] was -1.54; in [15], -3.38; in assay [16], 0.00444; in assay [17] it was -0.435 (inactive); in assay [18], -0.858; in assay [19] it was -1.56. Further, the z-score in assay [20] is -2.31 (inactive). Further, the composite z-score in assay [2] was found to be 0.0355.
Turning to `COc1ccc([Si](C)(C)[C@H]2[C@H](CCO)O[C@@]3(C(=O)N(Cc4cccc(N5C(=O)c6cccc7cccc5c67)c4)c4ccccc43)[C@@H]2C)cc1`, the z-score in [1] is 0.0084 (inactive); in [3] it was 1.54 (inactive); in assay [4] it was 2.2 (inactive); in [5] it was 0.712 (inactive); in [6], 1.31 (inactive); in assay [7] it was 1.26. For the same compound, the z-score in assay [8] is -0.139 (inactive); in assay [9], 0.61 (inactive); in assay [10], 1.6; in [11], -1.02; in assay [12], 0.894; in assay [13] it was -3.98. For the same compound, the z-score in [14] was -2.97; in assay [15], -4.23; in assay [16] it was -0.139; in assay [17], 1.49 (inactive); in assay [18], -1.02; in assay [19], -1.34. Also, the z-score in [20] is -2.92 (inactive). Further, in assay [2], the composite z-score was -0.012.
As to `C=CCNC(=O)[C@H]1[C@@H]2C(=O)O[C@@H](c3ccccc3)[C@@H](c3ccccc3)N2[C@@H](c2ccc(O)cc2)[C@]12C(=O)Nc1ccc(C#Cc3ccc(OC)cc3)cc12`, the z-score was -0.837 (inactive) in assay [1]; 2.41 (inactive) in [3]; 1.05 (inactive) in assay [4]; -0.99 (inactive) in assay [5]; 0.859 (inactive) in assay [6]; -0.294 in assay [7]. Besides, the z-score in [8] was 0.143 (inactive); in [9], -2.18 (inactive); in assay [10], -0.436; in assay [11], -1.06; in assay [12], 0.205; in assay [13] it was -1.78. For the same compound, the z-score was -2.37 in assay [14]; -4.35 in assay [15]; -0.385 in [16]; -0.0338 (inactive) in assay [17]; -1.22 in [18]; -0.614 in assay [19]. The z-score in assay [20] was -0.989 (inactive). The same compound returned a composite z-score in assay [2] of -0.0084.
For `COc1ccc([Si](C)(C)[C@H]2[C@H](CC(=O)N3Cc4ccccc4C[C@H]3CO)O[C@@]3(C(=O)N(Cc4cccc(I)c4)c4ccccc43)[C@@H]2C)cc1`, the z-score in assay [1] is 0.232 (inactive); in assay [3], 6.74 (inactive); in [4], 1.38 (inactive); in [5], 2.14 (inactive); in assay [6], 1.19 (inactive); in [7] it was 0.452. In addition, the z-score in [8] is -1.36 (inactive); in [9] it was -0.348 (inactive); in assay [10] it was -2.55; in [11], -0.817; in [12], 0.0894; in assay [13], -0.693. The z-score was -2.42 in assay [14]; -4.12 in assay [15]; 1.33 in assay [16]; 0.814 (inactive) in assay [17]; -1.06 in assay [18]; -0.605 in assay [19]. Further, the z-score in assay [20] was -1.84 (inactive). The compound further showed a composite z-score in [2] of 0.0233.
Turning to `O=C1OCCC=C[C@H]2OC34C=CCN(c5ccc6ccccc6c5)C(=O)[C@H]3N(CCCCCCO)C(=O)[C@@H]4C12` (stereo not given in full), the z-score in assay [1] was 0.901 (inactive); in assay [3], 0.856 (inactive); in assay [4] it was 0.712 (inactive); in [5], 0.738 (inactive); in [6], 0.426 (inactive); in assay [7], 1.08. The z-score is 1.42 (inactive) in assay [8]; 0.441 (inactive) in assay [9]; 2.68 in assay [10]; 0.705 in assay [11]; -0.488 in assay [12]; 0.461 in assay [13]. For the same compound, the z-score in assay [14] is 1.1; in assay [15], 0.734; in [16] it was 1.3; in [17], 0.0246 (inactive); in assay [18], -0.00773; in assay [19] it was -0.456. The z-score in assay [20] is 0.866 (inactive). For the same compound, the composite z-score in assay [2] is -0.0536.
With `Cc1ccc(S[C@]2(C(=O)NCCN3CCOCC3)CC(=O)N(C3CCCCC3)[C@@H]2c2ccc(CO)cc2)cc1`, the z-score was -0.288 (inactive) in assay [1]; 1.47 (inactive) in assay [3]; 0.502 (inactive) in assay [4]; 0.512 (inactive) in [5]; 0.377 (inactive) in [6]; -0.667 in assay [7]. Also, the z-score in assay [8] is 0.444 (inactive); in assay [9], 1 (inactive); in assay [10] it was 0.923; in assay [11] it was 2.25; in assay [12], 0.486; in assay [13], 0.555. The z-score in assay [14] was 0.309; in assay [15] it was -0.65; in assay [16] it was -0.0786; in assay [17], -0.281 (inactive); in [18] it was 0.698; in assay [19], 0.485. Further, in assay [20], the z-score is 1.51 (inactive). This compound showed a composite z-score in [2] of 0.136.
